Experimental data published in PubChem BioAssay (NCATS).
Inconclusive results are not listed. Activity calls are given as the source filed them. Calls come from the whole dose curve; as a rule, active = well fitted cell-killing curve with a large enough effect; inconclusive = small, poorly fitted or top-dose-only effect, or effect the other way; inactive = no such curve, though single readings can be large or run the other way.

experiment: Quantitative High-Throughput drug screen in 47 multiple myeloma cell lines against the NCATS MIPE library collection: Karpas25_ECACC cell viability assay (AID 1918968; note: nearly all actives have a fitted effect of over 35% in size); conditions: Karpas25 myeloma viability, CellTiter-Glo ATP, 48 h; series mostly up to 45.8 µM
How it was run: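 Steps: seed 500 cells per well; pin-transfer MIPE 4.0 library; incubate 48 h at 37C, 5% CO2, humidified; add CellTiter-Glo, 5 min room temperature; read luminescence.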
Potency is the fitted concentration of half-maximal effect.

Row | Compound | Potency
1 | Cc1ccc(NC(=O)C2(c3ccc4c(c3)OC(F)(F)O4)CC2)nc1-c1cccc(C(=O)O)c1 | 33.2 nM (active)
2 | COc1ccc(C(=O)CC2(O)C(=O)Nc3c(Cl)ccc(Cl)c32)cc1 (stereo not drawn) | 5260 nM (active)
3 | Cc1ccc(-c2ncn(-c3ccc(Nc4nccc(-c5cccc(N6CCOCC6)c5)n4)cc3)n2)cn1 | 83.3 nM (active)
4 | CCCCOc1c(C(=O)c2c(F)cc(C)cc2F)cnc2n[nH]cc12 | 4690 nM (active)
5 | CC(=O)c1c(C)c2cnc(Nc3ccc(N4CCNCC4)cn3)nc2n(C2CCCC2)c1=O | 11800 nM (active)
6 | CNC(=O)c1ccc(N2C(=S)N(c3cnc(C#N)c(C(F)(F)F)c3)C(=O)C23CCC3)cc1F | 743 nM (active)
7 | O=c1[nH]nc(Sc2ncc([N+](=O)[O-])s2)n1-c1ccc2c(c1)OCCO2 | 1320 nM (active)
8 | CN(C)CC=CC(=O)Nc1cc2c(Nc3ccc(F)c(Cl)c3)ncnc2cc1O[C@H]1CCOC1 | 1320 nM (active)
9 | Cn1c2ccccc2c2c3c(c4c5ccccc5n(CCC#N)c4c21)CNC3=O | 1870 nM (active)
10 | CC(NCc1ccc2c(c1)nc(NC(=O)c1ccc(-c3cn[nH]c3)s1)n2CC(C)(C)O)C(C)(C)C (stereo not drawn) | 264 nM (active)
11 | C#Cc1cccc(Nc2ncnc3cc(OC)c(OCCCCCCC(=O)NO)cc23)c1 | 52.6 nM (active)
12 | CC1(O)CC(c2nc(-c3ccc4ccc(-c5ccccc5)nc4c3)c3c(N)nccn23)C1 (stereo not drawn) | 372 nM (active)
13 | CC(C)(C)c1cnc(CSc2cnc(NC(=O)C3CCNCC3)s2)o1 | 209 nM (active)
14 | CCS(=O)(=O)c1cccc(-c2cc(C(=O)NC3CCN(C)CC3)c(C)c3[nH]c4ncc(C)cc4c23)c1 | 1180 nM (active)
15 | Cc1ccc(C(=O)Nc2cccc(C(F)(F)F)c2)cc1-c1ccc2nc(NCCN3CCOCC3)ncc2c1 | 5260 nM (active)
16 | CNC(=O)c1ccccc1Nc1nc(Nc2ccc(N3CCOCC3)cc2OC)ncc1Cl | 209 nM (active)
17 | OCCCNc1cc(-c2ccnc(Nc3cccc(Cl)c3)n2)ccn1 | 41.8 nM (active)

Row | Compound | Potency
18 | CC(C)c1ccccc1Cc1cc(C(=O)Nc2ccc(S(=O)(=O)c3ccccc3C(C)(C)C)cc2)c(O)c(O)c1O | 3720 nM (active)
19 | Cn1cc(-c2[nH]c3cc(NC(=O)[C@H](N)C4CCCCC4)cc4c3c2C=NNC4=O)cn1 | 935 nM (active)
20 | N#CCNC(=O)c1ccc(-c2ccnc(Nc3ccc(N4CCOCC4)cc3)n2)cc1 | 9350 nM (active)
21 | CN1CC[C@@H](c2c(O)cc(O)c3c(=O)cc(-c4ccccc4Cl)oc23)[C@@H](O)C1 | 83.3 nM (active)
22 | NC(=O)Nc1cc(-c2cccc(F)c2)sc1C(=O)N[C@H]1CCCNC1 | 590 nM (active)
23 | CN(C)Cc1c(C(=O)NCCOc2ccc(C(=O)NO)cc2)oc2ccccc12 | 662 nM (active)
24 | Cc1[nH]nc2ccc(-c3cncc(OC[C@@H](N)Cc4ccccc4)c3)cc12 | 2960 nM (active)
25 | COC(=O)[C@]12CCC(C)(C)C[C@@H]1[C@@H]1C(=O)C=C3[C@@]4(C)C=C(C#N)C(=O)C(C)(C)[C@@H]4CC[C@@]3(C)[C@]1(C)CC2 | 209 nM (active)
26 | CC(C)C[C@H](NC(=O)CNC(=O)c1cc(Cl)ccc1Cl)B(O)O | 41.8 nM (active)
27 | O=C(CCCCCCNC(=O)c1cnc(N(c2ccccc2)c2ccccc2)nc1)NO | 4180 nM (active)
28 | CC=C1NC(=O)[C@H]2CSSCCC=C[C@H](CC(=O)N[C@H](C(C)C)C(=O)N2)OC(=O)[C@H](C(C)C)NC1=O | 14.8 nM (active)
29 | CC1=C(CO)C(=O)O[C@@H]([C@@H](C)[C@H]2CC[C@H]3[C@@H]4C[C@H]5O[C@]56[C@@H](O)C=CC(=O)[C@]6(C)[C@@H]4CC[C@]23C)C1 | 132 nM (active)
30 | CC(=O)Nc1nc(C)c(-c2ccc(Cl)c(S(=O)(=O)NCCO)c2)s1 | 1180 nM (active)
31 | O=C(Nc1cc(C(F)(F)F)cc(C(F)(F)F)c1)c1cc(Cl)ccc1O | 372 nM (active)
32 | O=C(Nc1cn[nH]c1-c1nc2ccc(CN3CCOCC3)cc2[nH]1)NC1CC1 | 1870 nM (active)
33 | CNc1nccc(-c2cccnc2Oc2cc(C(=O)Nc3cccc(C(F)(F)F)c3)ccc2C)n1 | 8330 nM (active)
